High-throughput results: PubChem, Sanford-Burnham Center for Chemical Genomics
CYP2C19 inhib: blockers of cytochrome P450 2C19 activity – biochemical, luminescence, ADME assay, primary screen. P33261. CYP2C19 Supersomes, luciferin-H EGE luminescence, 30 min. inhibition, % at 5 µM. 96,000 tested, 21% active. AID 778, 2007;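 active = CYP2C19 inhibition above a set limit at 5 µM in the primary screen, cut at about 50% in these data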;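 note: plate controls were negative control wells for no effect and 2.5 mM tranylcypromine positive control for full effect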
CYP2C19 activ: human CYP2C19 activators, primary screen, biochemical, luminescence; Cytochrome P450 2C19 (Homo sapiens), P33261; recombinant CYP2C19, luciferin-H EGE luminescence; stronger effect = higher value; 0 = fully inhibited enzyme, 1 = untreated enzyme; activation factor at 5 µM; 96,000 tested, under 10 active;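 active = activation factor of at least 2 at 5 µM in the primary screen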;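 note: 0 = wells with 2.5 mM tranylcypromine and 1 = vehicle-only wells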
CYP2C9 inhib: blockers of cytochrome P450 2C9 activity – biochemical, luminescence, ADME assay, primary screen | 96,000 tested, 20% active | CYP2C9 Supersomes, luciferin-H conversion | inhibition, % at 5 µM | P11712;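 active = blocking of liver enzyme CYP2C9 beyond about 50% at 5 µM, limit read from the data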
Target sequence (P11712 whole entry, looked up): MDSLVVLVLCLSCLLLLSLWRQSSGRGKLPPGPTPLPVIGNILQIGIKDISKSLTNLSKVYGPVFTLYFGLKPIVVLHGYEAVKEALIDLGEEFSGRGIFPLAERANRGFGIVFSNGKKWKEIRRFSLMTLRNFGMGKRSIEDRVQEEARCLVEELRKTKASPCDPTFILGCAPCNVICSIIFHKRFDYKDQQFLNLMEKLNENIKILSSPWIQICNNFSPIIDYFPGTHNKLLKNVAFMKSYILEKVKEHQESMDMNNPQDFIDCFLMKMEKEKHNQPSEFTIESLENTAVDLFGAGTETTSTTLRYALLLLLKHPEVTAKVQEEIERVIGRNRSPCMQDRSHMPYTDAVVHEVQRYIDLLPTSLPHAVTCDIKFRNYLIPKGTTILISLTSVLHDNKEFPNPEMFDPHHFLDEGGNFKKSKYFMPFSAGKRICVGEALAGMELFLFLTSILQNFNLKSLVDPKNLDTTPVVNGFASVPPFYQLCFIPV
CYP2C9 act: human CYP2C9 activators, primary screen, biochemical, luminescence | Cytochrome P450 2C9 (Homo sapiens), P11712 | recombinant CYP2C9, luciferin-H conversion; stronger effect = higher value; factor 1 = untreated enzyme, 0 = blocked | activation factor at 5 µM | 96,000 tested, 1.4% active | AID 1024, 2008;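 active = activation factor of 2 or more for CYP2C9 at a 5 µM dose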;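 note: 0 = sulfaphenazole-blocked wells and 1 = vehicle-only wells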
Starred values were filed as active, the others as inactive. Hits are enriched below; roughly 31% of the tested compounds scored in any of these assays.

SMILES | CYP2C19 inhib | CYP2C19 activ | CYP2C9 inhib | CYP2C9 act
Cc1ccn(C(=O)c2ccc(NC(=O)C3CCCCC3)cc2)n1 | 41 | 0.6 | 17 | 0.8
O=C(COc1ccc(F)cc1)NCC1CCCO1 (stereo not drawn) | -16 | 1.2 | -32 | 1.3
N#CCSc1nc2c(sc(=S)n2Cc2ccco2)c(=O)n1-c1ccc(F)cc1 | 64* | 0.4 | 71* | 0.3
COc1ccc(-n2nc3c(c2NC(=O)C24CC5CC(CC(C5)C2)C4)CS(=O)C3)cc1 (stereo not drawn) | -15 | 1.1 | -144 | 2.4*
Cc1cc(=O)[nH]c(SCC(=O)Nc2ccccc2C#N)c1C#N | 64* | 0.4 | 71* | 0.3
NC(=O)c1ccsc1NC(=O)COC(=O)c1ccccc1NCc1ccco1 | 74* | 0.3 | 90* | 0.1
COCC(C)NC(=O)c1cc(-c2cccc(OC)c2)on1 (stereo not drawn) | -7 | 1.1 | -22 | 1.2
CCN(CC)C(=O)Cc1cc(C(=O)O)c2ccccc2n1 | 0 | 1 | -13 | 1.1
CCOC(=O)N1CCN(S(=O)(=O)c2cc(OCC)ccc2OCC)CC1 | 59* | 0.4 | 55* | 0.4
O=C(Nc1ccc2c(c1)CCC2)C1CCN(c2c3c(nc4ncnn24)CCC3)CC1 | 12 | 0.9 | 20 | 0.8
N#CC(C#N)=C/C(C#N)=C(/N)N1CCN(c2ccc(Cl)cc2)CC1 | 26 | 0.7 | 10 | 0.9
Nc1cccc(S(=O)(=O)c2cccc(N)c2)c1 | 7 | 0.9 | -201 | 3*
Cc1nc(N)c(C#N)c(-c2cccnc2)c1C | 3 | 1 | -96 | 2*
COc1ccc(NC(=O)Cc2nc3ccccc3[nH]2)cc1 | 67* | 0.3 | 26 | 0.7
O=C(Cn1cnc2ccccc21)N/N=C/c1ccccn1 | 3 | 1 | 29 | 0.7
COc1ccc2c(c1)C(C1C(=O)CCCC1=O)c1ccccc1O2 (stereo not drawn) | 3 | 1 | 64* | 0.4
Cc1cccc(-c2noc(-c3cc4ccccc4oc3=O)n2)c1 | 27 | 0.7 | 1 | 1
CCOC(=O)C1CCN(C(=O)Nc2ccc3nc(-c4ccco4)c(-c4ccco4)nc3c2)CC1 | 71* | 0.3 | 75* | 0.2
COc1ccc(-c2nnc(SCC(=O)NCc3cccs3)n2CC(C)C)cc1 | 51* | 0.5 | 65* | 0.3
O=C(OCc1ccccc1)C1CCCN1C(=O)c1ccccc1[N+](=O)[O-] (stereo not drawn) | 35 | 0.6 | 20 | 0.8
O=C(Nc1ccc(Cl)cc1)N1CCSc2ccccc21 | 14 | 0.9 | 30 | 0.7
CCOC(=O)Nc1ccc2c(c1)N(C(=O)OC)c1ccccc1CC2 | 70* | 0.3 | 85* | 0.1
CC(CCc1ccccc1)NC(=O)c1cncc(Br)c1 (stereo not drawn) | 31 | 0.7 | 15 | 0.8
COc1ccc(CCNC(=O)c2ccncc2)cc1OC | 64* | 0.4 | 43 | 0.6
CC(C)NC(=O)C(OC(=O)c1ccccc1)C(OC(=O)c1ccccc1)C(=O)O (stereo not drawn) | -5 | 1.1 | -2 | 1
SMILES | CYP2C19 inhib | CYP2C19 activ | CYP2C9 inhib | CYP2C9 act
O=C(NCCOC(=O)c1ccncc1)c1ccccc1 | 71* | 0.3 | 92* | 0.1
N#CC1=C2SCC(O)(c3ccccc3)N2C(=O)CC1c1ccccc1 (stereo not drawn) | 98* | 0 | 99* | 0
COc1ccccc1NC(=O)N1CCc2[nH]c3ccc(F)cc3c2C1 | 67* | 0.3 | -30 | 1.3
Cc1cc(Cl)ccc1OC(C)c1nnc(N)s1 (stereo not drawn) | 61* | 0.4 | -1 | 1
CC1=CC(c2ccccc2)n2nc(N3C(=O)C4CC=CCC4C3=O)nc2N1 (stereo not drawn) | 1 | 1 | 10 | 0.9
CC1CCCC(NC(=O)c2ccc3c(=O)n(CC4CCCO4)c(=O)[nH]c3c2)C1C (stereo not drawn) | 18 | 0.8 | -9 | 1.1
CCOC(=O)c1cnc(SC)nc1N | 36 | 0.6 | 12 | 0.9
Cc1csc(=O)n1CCC(=O)O | -20 | 1.2 | -33 | 1.3
COC(=O)c1sc(NC(=O)Cc2cccs2)nc1C | 43 | 0.6 | 57* | 0.4
CCOC(=O)N/N=C(/C)c1ccc([N+](=O)[O-])o1 | -15 | 1.2 | -15 | 1.2
COc1ccc(CCNC(=O)CN2C(=O)C3(OCCCO3)c3ccccc32)cc1OC | 59* | 0.4 | 22 | 0.8
NC(=O)c1sc2cc(C(F)(F)F)cnc2c1-c1cccs1 | 20 | 0.8 | 24 | 0.8
COc1ccc(OCc2nn3c(-c4ccco4)nnc3s2)cc1 | 57* | 0.4 | 59* | 0.4
COCCn1c(C)cc(C(=O)COC(=O)c2c(C)nn(Cc3ccccc3)c2C)c1C | 61* | 0.4 | 14 | 0.9
O=C(COC(=O)C1=Cc2ccccc2OC1)NC1CCCC1 | 28 | 0.7 | 20 | 0.8
CC(C)O/C(=N\S(=O)(=O)c1ccc(Cl)cc1)c1ccccc1 | 95* | 0 | 95* | 0
CC(C)NC(=O)Cn1c(SCC(=O)N2CCCc3ccccc32)nc2ccccc21 | 58* | 0.4 | 85* | 0.2
Nc1nc(CN2CCN(c3ccc(F)cc3)CC2)nc(N2CCCc3ccccc32)n1 | 60* | 0.4 | 53* | 0.5
CCc1c(C#N)c(SCCC(=O)Nc2ccc(F)cc2)nc2c1C(=O)CC(C)(C)C2 | 98* | 0 | 97* | 0
CC(C)OC(=S)N/C(=N\S(=O)(=O)c1ccccc1)c1ccccc1 | 32 | 0.7 | 61* | 0.4
COC(=O)c1ccccc1NC(=O)Cn1cc2c(n1)CCC(C)C2 (stereo not drawn) | 13 | 0.9 | 61* | 0.4
O=C(Nc1ccc(-c2noc(CCc3ccccc3)n2)cc1)c1cccnc1 | 27 | 0.7 | 55* | 0.5
CCOC(=O)/C(C#N)=C1/C=CN(Cc2ccccc2)C=N1 | 68* | 0.3 | 57* | 0.4
C=CCNc1nc(N2CCCC2)nc2ccccc12 | 4 | 1 | 4 | 1
O=C(O)c1c(Cl)c(Cl)c(Cl)c(Cl)c1C(=O)N1CCCC1 | -4 | 1 | -3 | 1
SMILES | CYP2C19 inhib | CYP2C19 activ | CYP2C9 inhib | CYP2C9 act
CC(C)COC(=O)c1ccc2c(c1O)C(=O)c1ccccc1C2=O | -36 | 1.4 | 36 | 0.6
c1cncc(-c2nc3cc4ccccc4cc3[nH]2)c1 | 30 | 0.7 | 32 | 0.7
CN(C)c1ccc(-c2noc(-c3ccccc3O)n2)cc1 | 12 | 0.9 | 2 | 1
S=C(NCc1cccnc1)Nc1cccc(Cl)c1 | 73* | 0.3 | 66* | 0.3
Cc1sc2c(c1C)c(=O)n(-c1cccc(C(F)(F)F)c1)c(=O)n2CC(=O)NCc1ccco1 | 10 | 0.9 | 8 | 0.9
CCCSc1nnc2nc3c(nn12)c1ccccc1n3C | -3 | 1 | 2 | 1
